Measurements: PubChem BioAssay AID1259421 (Broad Institute, 2018)
“And” between values parts separate entries of the source, which are not always exact repeats. Identical values can stand only once. The campaign covered roughly 6,400 compounds. About 610 (9.5%) were called active. The list comes from a sample in which actives are over-represented; it also holds similar structures and randomly drawn compounds. Unmarked numbers belong to inactive results. Cut-off read from the data, not from the text of the source: active = activity change below about -70%; inconclusive = no clear call, values can overlap the other calls; inactive = above that.

Assay: Toxoplasma gondii ME49Luc growth in HeLa cells, luciferase, no IFN-y, primary screen (AID 1259421)
Settings: T. gondii ME49Luc in HeLa, 72 h, hits give low values, concentration not given here

Row | Compound | activity change, negative = inhibition
1 | C[C@]12CCC(=O)C=C1CCC1C2[C@@H](O)C[C@@]2(C)C1CC[C@]2(O)C(=O)CO (stereo not given in full) | -3.05%
2 | CC(=O)OCC(=O)[C@@]1(O)[C@H](OC(C)=O)CC2C3CCC4=CC(=O)C=C[C@]4(C)[C@@]3(F)[C@@H](O)C[C@@]21C (stereo not given in full) | -7.39%
3 | N[C@@H]1[C@@H](O)[C@H](O)[C@@H](CO)O[C@H]1O | 1.35%
4 | CC(CCC(=O)O)[C@H]1CCC2C3C(=O)C[C@@H]4CC(=O)CC[C@]4(C)C3CC(=O)[C@@]21C (stereo not given in full) | 4.28% and -3.38%
5 | O=c1cc(-c2ccccc2)oc2cccc(O)c12 | 21.2%
6 | CC1C(=O)C(=O)[C@@H]2O[C@@H]2C1=O (stereo not given in full) | 7.42%
7 | c1ccc(CNc2nc(NCc3ccccc3)c3ccccc3n2)cc1 | -83.6% (active)
8 | CCNC(=O)[C@@H]1CCCN1C(=O)[C@H](CCCN=C(N)N)NC(=O)[C@H](CC(C)C)NC(=O)[C@@H](COC(C)(C)C)NC(=O)[C@H](Cc1ccc(O)cc1)NC(=O)[C@H](CO)NC(=O)[C@H](Cc1c[nH]c2ccccc12)NC(=O)[C@H](Cc1cnc[nH]1)NC(=O)C1CCC(=O)N1 (stereo not given in full) | 9.62%
9 | C#C[C@]1(O)CCC2C3CCC4=CC(=O)CC[C@@H]4C3CC[C@@]21C (stereo not given in full) | -91% (active)
10 | Ac-PHSCN-NH2 | 12.4%
11 | COP(=O)(OC)OC(c1ccc(Cl)cc1)P(=O)(OC)OC (stereo not given) | 5.14% and 12.1%
12 | N[C@H](Cc1cc(I)c(Oc2ccc(O)c(I)c2)c(I)c1)C(=O)O | 2.18% and -1.07%
13 | COc1ncnc(N)c1OC | 8.31%
14 | C=CC(=O)Nc1cccc(Nc2nc(Nc3ccc(OCCOC)cc3)ncc2F)c1 | -10%
15 | C/C(=C\c1csc(C)n1)[C@@H]1C[C@@H]2O[C@]2(C)CCC[C@H](C)[C@H](O)[C@@H](C)C(=O)C(C)(C)[C@@H](O)CC(=O)N1 | -94.8% (active)
16 | CC(=O)N[C@H]1CSSC[C@@H](C(N)=O)NC(=O)[C@H](C(C)C)NC(=O)[C@H](C)NC(=O)[C@H](Cc2cnc[nH]2)NC1=O | -4.46%
17 | Nc1ccn(C[C@@H](CO)OCP(=O)(O)O)c(=O)n1 | -60.1%
18 | C#C[C@]1(O)CCC2C3CCc4cc(OC5CCCC5)ccc4C3CC[C@@]21C (stereo not given in full) | 33.4%
19 | NC(N)=NCCC[C@@H](N)C(=O)O | 13.4%
20 | CC(C)C[C@H](NC(=O)CNC(=O)c1cc(Cl)ccc1Cl)B1OC(=O)CC(CC(=O)O)(C(=O)O)O1 (stereo not given in full) | -87.8% (active)
